# Bioassay records: PubChem, several laboratories
# In the library only some 4.1% were active in any assay of this set; here they are far more common.
# tim23-1 inh: growth inhibitors of tim23-1 mutant yeast, primary screen, luminescence, uHTS; inhibition, % at 20 µM; AID 463212, 2010; 330,000 tested, 1.3% active; S. cerevisiae tim23-1 growth, BacTiter-Glo luminescence, 24 h;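 active means growth inhibition of the mutant yeast at or above 50%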;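 further: temperature-sensitive mutant grown at 25 °C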
# NALP1 inh: NALP1 inflammasome inhibitors in reconstituted yeast, colorimetric, S. cerevisiae, triplicate retest | S. cerevisiae NALP1/ASC/caspase-1 growth, X-gal OD620, 72 h | inhibition, % at 10 µM | 280,000 tested, 0.61% active | AID 2071, 2009; in the data active means inhibition mostly above about 24%, no sharp cut-off; inactive means mostly below about 32%
# tim10-1 inh: growth inhibitors of tim10-1 mutant yeast, primary screen, luminescence, uHTS; S. cerevisiae tim10-1 ts strain growth, BacTiter-Glo, 24 h; inhibition, % at 20 µM; 330,000 tested, 2.2% active; AID 463190, 2010;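 active means inhibition of at least 40%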;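 further: mutant grown at 25 °C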
# NALP3 yeast inh: NALP3 inflammasome inhibitors in reconstituted yeast, primary screen, luminescence, uHTS | Yeast reconstituted NLRP3/ASC/caspase-1, beta-gal luminescence, 24 h | inhibition, % at 10 µM | 330,000 tested, 0.39% active | AID 2825, 2010;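 active means inhibition of 50% or more; inactive means inhibition below 50%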
# PfHsp90 yeast 2: growth inhibition of PfHsp90-expressing yeast, primary screen, antimalarial PfHsp90 inhibitor project, S. cerevisiae, BacTiter-Glo luminescence, single point, set 2. inhibition, % at 9.4 µM. 310,000 tested, 0.32% active. BacTiter-Glo ATP, 48 h; yeast lacking PDR1 and PDR3 efflux regulators;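 active means every replicate shows inhibition above about 80%, whatever the replicate mean, limit read from the data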
# TIM10 inh: growth inhibitors of isogenic TIM10 control yeast, primary screen, counter-screen for tim10-1 yeast inhibitor project, luminescence, uHTS. 330,000 tested, 1.4% active. inhibition, % at 10 µM. S. cerevisiae TIM10 strain growth, BacTiter-Glo luminescence, 24 h;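 active means inhibition of 40% or more at the single tested concentration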;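 further: wild-type TIM10 isogenic control strain grown at permissive 25 °C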
# tim10-1 conf: growth inhibitors of tim10-1 mutant yeast, confirmation, single concentration, luminescence, S. cerevisiae | shares compounds with tim10-1 inh | S. cerevisiae tim10-1 ts strain growth, BacTiter-Glo, 24 h | inhibition, % at 20 µM | 7,400 tested, 56% active;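 active means inhibition of yeast growth at or above a set limit in either of two repeat tests at 20 µM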;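 further: tim10-1 mutant grown at permissive 25 °C to find synthetic lethal compounds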
# A number is an active result; – = inactive; · = not tested or not shown.
SMILES,tim23-1 inh,NALP1 inh,tim10-1 inh,NALP3 yeast inh,PfHsp90 yeast 2,TIM10 inh,tim10-1 conf
CCc1ccc(-n2c(Cc3ccccc3)n[nH]c2=S)cc1,–,–,48,–,·,–,–
COc1ccc(-c2csc3ncn(-c4ccc(C)cc4)c(=O)c23)cc1OC,–,–,–,–,–,–,·
O=C(Nc1nc2ccsc2c(=O)s1)C1CCC1,–,·,–,–,–,–,·
CC(C)CCC[C@@H](C)[C@H]1CC[C@H]2[C@@H]3C(=O)C=C4C[C@@H](O)CC[C@]4(C)[C@H]3CC[C@]12C,–,·,–,–,–,–,·
CCOC(=O)c1ccc(NC(=O)c2cccc3c2C(=O)N(CC2CCCO2)C3)cc1 (centres undefined),–,–,47,–,–,–,43
Cc1onc(-c2cccc(Cl)c2Cl)c1C(=O)O/N=C(\N)c1ccc([N+](=O)[O-])o1,–,–,44,–,–,–,–
Cc1c(C(=O)c2ccc(N(C)C)cc2)c2ccccn2c1CCC#N,–,–,40,–,–,–,–
NC(=O)c1ccccc1NC(=O)/C=C/c1ccc(Cl)cc1,–,–,–,–,–,–,·
CCOC(=O)/C(C#N)=C\c1cn(C)c2ccccc12,–,–,41.0,–,–,–,–
C=CCOC(=O)C1=C(C)N=C2SCCC(=O)N2C1/C=C/c1ccccc1 (centres undefined),–,–,42,–,·,–,–
COc1cc2nc(N3CCN(c4cc(C)ccc4C)CC3)nc(N)c2cc1OC,–,–,45,–,–,–,–
CC(=O)Nc1ccc2c(c1)CCc1ccccc1-2,–,–,–,–,–,–,·
CC(SCc1nc2sc3c(c2c(=O)[nH]1)CCCC3)C(=O)Nc1ccccn1 (centres undefined),–,·,–,–,·,–,·
CCOc1ccc(-n2ccnc(SCC(=O)NCc3cccc(OC)c3)c2=O)cc1,–,·,43,–,·,–,–
CCN(CC)S(=O)(=O)c1ccc(NC(=O)Cc2cccs2)cc1,–,–,45,–,–,–,–
C(=N\n1cnnc1)/c1cn(Cc2ccccc2)c2ccccc12,–,–,49.1,–,–,–,–
CCOC(=O)c1ccc(NC(=O)c2sc3nc4n(c(=O)c3c2C)CCC4)cc1,–,–,48,–,–,–,–
COC(=O)c1ccc(-n2nc(C(F)(F)F)c3c2-c2ccoc2CC3)cc1,–,–,41,–,–,–,–
Oc1ccc(-c2nnc(-c3ccc(O)cc3)nn2)cc1,–,–,–,–,·,–,·
O=[N+]([O-])/C(C(Cl)=C(Cl)Cl)=C(/Sc1ccccc1)N1CCCCC1,–,–,41,–,–,–,45
CCOC(=O)c1ccc(NC(=O)N2CCOCC2)cc1,–,–,–,–,–,–,·
CCOC(=O)c1c(CSc2ccc(C)cc2)n(C)c2cc(Br)c(O)c(CN(C)C)c12,–,–,41,–,–,–,44
O=C(CSc1nc2ccccc2o1)c1cc2ccccc2oc1=O,–,–,–,–,–,–,·
CC(=O)N1N=C(c2cccc([N+](=O)[O-])c2)OC1c1ccc(Cl)cc1Cl (centres undefined),–,–,40,–,·,–,–
O=C(COC(=O)Cc1cccc(F)c1)NC(=O)NC1CCCCC1,–,·,–,–,–,–,·
SMILES,tim23-1 inh,NALP1 inh,tim10-1 inh,NALP3 yeast inh,PfHsp90 yeast 2,TIM10 inh,tim10-1 conf
O=C(CN1C(=O)c2cccnc2Oc2ccc(Cl)cc21)NC1CCCCC1,–,–,–,–,–,–,·
Cc1ccc(-n2nc(C)c(C(=O)Nc3cccc(C(=O)NC4CC4)c3)n2)c(C)c1,–,·,44,–,–,–,–
CN(C)S(=O)(=O)N1CCN(CC(O)COc2ccc3cc(Br)ccc3c2)CC1 (centres undefined),–,–,–,–,–,–,·
CC(CN1CCOCC1)OC(=O)CCc1ccccc1 (centres undefined),–,–,–,–,–,–,·
COc1ccc(NC(=O)CC2SC(=O)NC2=O)cc1 (centres undefined),–,–,41,–,–,–,34
O=C(Nc1ccc(C(=O)N2CCN(c3ccc(F)cc3)CC2)cc1)C1=CSCCO1,–,–,47,–,–,–,36
CC(=O)c1cccc(NC(=S)NCCC2=CCCCC2)c1,–,–,–,–,–,–,–
CCCCN1/C(=C/c2ccc3ccccc3[n+]2CC)Sc2ccccc21,–,–,60,–,–,–,57
Cc1cccc(-n2ncc3c(NCc4cccnc4)ncnc32)c1,–,–,–,–,–,–,·
CCCCc1ccc(/C=C2\C(=O)ON=C2c2ccccc2)s1,–,–,40.0,–,–,–,–
COc1ccc(CCC(=O)OCC(=O)N2CCN(S(=O)(=O)c3ccc(C)cc3C)CC2)cc1,–,·,–,–,–,–,·
Cc1ccccc1[C@@H](NC(=O)OC(C)(C)C)C(=O)OC(C)(C)C,–,·,–,–,–,–,·
O=C(COc1ccc(Cl)cc1)Nc1ccccc1C(=O)NCc1cccnc1,–,–,–,–,–,–,·
O=C(c1ccc(-c2cccc(Cl)c2Cl)o1)N1CCOCC1,–,–,44,–,–,–,42
CCOC(=O)c1cc(C)n(-c2ccc(OC)c(OC)c2)c1C,–,–,47,–,–,–,–
CSCCC(NC(=O)c1ccccc1Br)C(=O)NC(C)CCc1ccccc1 (centres undefined),–,–,76.4,–,–,–,–
COc1cc(CNCCO)cc(Br)c1OCc1ccccc1Cl,–,–,–,–,–,–,·
O=S(=O)(CCN1CCN(C(c2ccccc2)c2ccccc2)CC1)C(F)(F)F,–,–,41,–,–,–,33
COc1cc(/C=C/c2nc3ccccc3s2)cc(OC)c1O,–,–,44,–,·,–,–
COc1cc(C(=O)OCC(=O)c2ccccc2)cc2c1OCCO2,–,·,–,–,·,–,·
